Compound activity (PubChem BioAssay)
Most compounds without a hit are left out; they make up all but 5.1% or so of the library.
Cl transport mod: KCC2 cotransporter modulators, thallium flux, primary screen, cell-based, HEK293 KCC2, FluoZin-2 fluorescence, MLSMR. Solute carrier family 12 member 5 (Homo sapiens), Q9H2X9. KCC2 cells, thallium flux FluoZin-2 fluorescence. B-score of Tl+ flux slope (higher = more flux/activation; lower = inhibition) at 10 µM. 190,000 compounds, 2.2% hits;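 active = thallium flux slope and its plate-corrected score both differing from the plate sample mean at a set confidence after two filtering rounds, in either direction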;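 note: slope of fluorescence scaled to starting intensity during 10 to 20 s after thallium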
S1P4 agonist: S1P4 receptor agonists, primary screen, cell-based | Sphingosine 1-phosphate receptor 4 (Homo sapiens), O95977 | S1P4-expressing cell line, agonist reporter assay | activation, % at 4.98 µM | 220,000 compounds, 0.35% hits; in the data active = activation above about 11%;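 note: 0% = DMSO vehicle and 100% = reference agonist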
S1P3 antag: S1P3 receptor antagonists, primary screen, cell-based; CHO S1P3 NFAT-BLA reporter, FRET fluorescence, antagonist mode; AID 485, 2006; inhibition, % at 4.98 µM; 170,000 compounds, 0.27% hits; Sphingosine 1-phosphate receptor 3 (Homo sapiens), Q99500;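 active = inhibition above the plate cutoff, the mean inhibition of test wells on that plate plus 3 SD, cut at about 28% in these data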;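 note: cells challenged with S1P at its EC80 of 0.8 µM; blue over green emission ratio from cleaved BLA substrate after 4 h stimulation; 0% = S1P-stimulated wells and 100% = unstimulated DMSO-only wells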
RAM network inh: inhibitors of the yeast RAM network, primary screen, dse1pr::URA3 reporter, 5-FOA selection; 190,000 compounds, 1.8% hits; AID 868, 2007; inhibition, % at 50 µM; S. cerevisiae dse1pr::URA3 reporter, 5-FOA growth OD615, 2 d; analog-sensitive cbk1-as2 kinase mutant strain;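 active = inhibition above a set limit, 3 SD over mean compound inhibition, cut at about 8.4% in these data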;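 note: 0% = DMSO-only wells with no growth and 100% = 10 µM 1-NA-PP1 full growth; inhibition rescues growth on 5-FOA so higher OD means more RAM inhibition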
ROMK mod: ROMK potassium channel modulators, primary screen, cell-based, thallium flux, MLSMR library; ATP-sensitive inward rectifier potassium channel 1 (Homo sapiens), P48048; Tet-inducible ROMK, thallium flux fluorescence; actives lie on both sides; B-score at 10 µM; 130,000 compounds, 2% hits;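 active = signal ratio slope over the read window, or its plate-corrected B-score, at least 3 SD from the plate mean, either direction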;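 note: B-score of the F/F0 ratio slope over 7 to 12 s after thallium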
S1P4 antag: S1P4 receptor antagonists, primary screen, cell-based; 220,000 compounds, 0.26% hits; AID 1510, 2009; inhibition, % at 4.98 µM; S1P4-expressing cells, antagonist mode, reporter read-out; in the data active = inhibition above about 29%;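 note: 0% = wells stimulated with agonist and 100% = vehicle wells without agonist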
KCC2 secondary: KCC2 modulators in sodium-free buffer, confirmation, cell-based, HEK293 KCC2, thallium flux, secondary assay; shares compounds with Cl transport mod; FluoZin2 fluorescence; stronger effect = higher value; normalised thallium flux (F/F0 slope) at 10 µM; 3,700 compounds, 15% hits;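 active = thallium flux slope above the same plate's solvent-only control mean plus 3 SD; inconclusive = the two replicate wells disagree; inactive = no significant difference from solvent-only control wells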
KCC2 bumet counter: thallium flux persisting under bumetanide in KCC2 cells, confirmation, counter-screen for KCC2 modulator project, cell-based, HEK293 KCC2, FluoZin2, secondary assay 3; HEK293-KCC2 + bumetanide/ouabain; stronger effect = higher value; AID 1714, 2009; shares compounds with Cl transport mod; 3,700 compounds, 49% hits; normalized thallium flux at 10 µM;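 active = thallium entry rate above the same plate's blocked-transporter control wells by more than 3 SD; inconclusive = the two repeat wells disagree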;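 note: raw slope of fluorescence over initial fluorescence between 10 and 20 s after thallium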
KCC2 sec2: KCC2 modulators without ouabain present, confirmation, cell-based, HEK293 KCC2, thallium flux, FluoZin2, secondary assay 2; shares compounds with Cl transport mod; thallium flux FluoZin2 fluorescence; actives lie on both sides; F/F0 rise rate, 10–20 s post-thallium; normalized thallium flux at 10 µM; 3,700 compounds, 23% hits; AID 1715, 2009;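 active = thallium flux slope more than 3 SD above or below the plate's solvent-only control mean, mostly below; inconclusive = the two repeat wells disagreed; inactive = no significant shift from solvent-only controls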;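 note: raw slope with 0.1% DMSO as baseline and bumetanide as block control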
HEK293 Tl flux: thallium flux modulation in parental HEK cells, confirmation, counter-screen for KCC2 modulator project, cell-based, counterscreen 1 | shares compounds with Cl transport mod | HEK293 parental cells, thallium flux FluoZin2, ouabain; baseline-ratio fluorescence slope, 10–20 s after thallium | thallium flux rate (normalised fluorescence) at 10 µM | 3,700 compounds, 46% hits;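 active = thallium flux rate significantly above the same plate's solvent-only control wells, beyond their mean plus 3 SD; inconclusive = the two replicate wells gave conflicting results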
KCC2 ouabain: KCC2 inhibitors and activators, ouabain retest, confirmation, HEK-KCC2 cells | raw Tl+ flux slope (below DMSO = inhibition, above = activation) at 10 µM | HEK293-KCC2, thallium flux FluoZin2 fluorescence; bidirectional: low = inhibitor, high = activator | AID 1717, 2009 | shares compounds with Cl transport mod | 3,700 compounds, 48% hits;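 active = thallium flux slope beyond 3 SD from same-plate DMSO control mean in most replicates, usually higher, sometimes lower; inconclusive = repeat tests gave conflicting results; inactive = no significant difference from controls in most replicates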;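 note: slope of initial-normalized fluorescence between seconds 10 and 20 after thallium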
HEK293 Tl flux2: native HEK Tl+ uptake effects, second counter-screen – HEK cells, counterscreen 2, counter-screen for KCC2 modulator project, confirmation; shares compounds with Cl transport mod; HEK293 parental, thallium flux FluoZin-2 fluorescence slope; thallium flux slope at 10 µM; AID 1718, 2009; 3,700 compounds, 33% hits;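 active = thallium flux slope above the same plate's solvent-control mean plus 3 SD in both duplicate wells; inconclusive = duplicate wells that disagreed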;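 note: run without ouabain in cells lacking the KCC2 cotransporter; slope of fluorescence scaled to its starting value between 10 and 20 s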
* hit, by the source's call; ? = inconclusive; · = no result shown.

SMILES	Cl transport mod	S1P4 agonist	S1P3 antag	RAM network inh	ROMK mod	S1P4 antag	KCC2 secondary	KCC2 bumet counter	KCC2 sec2	HEK293 Tl flux	KCC2 ouabain	HEK293 Tl flux2
COc1ccc(/C(C)=N/NC(=S)Nc2cc(C)ccc2C)cc1	25.3*	1.1	14.0	1.9	-0.0168	-14.2	0.00811	0.0483*	0.0458*	0.0361*	0.0408*	0.0376*
S=C(Nc1ccccc1)Nc1nc2ccccc2n1CCOc1ccccc1	28.9*	1.3	·	3.7	0.282	-0.5	0.0115*	0.0595*	0.0294	0.0173*	0.0357*	?
COc1ccc(CCNc2oc(COc3ccccc3F)nc2C#N)cc1	·	1.5	-0.6	5.3	0.761	-8.0	0.00775	0.00341*	0.0338	0.00534*	0.0173*	0.00984
O=C(N/N=C/c1ccc(OCc2ccc(F)cc2)cc1)c1ccccc1	-0.12	1.4	-4.8	4.1	0.679	-26.8	·	·	·	·	·	·
O=C(O)c1ccccc1C(=O)c1ccc2c(c1)N(Cc1ccc(Cl)c(Cl)c1)C(=O)CO2	-1.84	-1.2	-20.1	5.7	0.0522	3.2	·	·	·	·	·	·
CC1=NN(c2nc3ccccc3[nH]2)C(=O)C1Cc1ccccc1 (stereo unspecified)	8.58*	-0.1	-16.1	·	·	-1.3	0.00756	0.0163*	0.0374	0.0161*	0.0273*	0.0193*
Cc1c(C(=O)O)sc2nc(SCC(=O)Nc3ccc(S(=O)(=O)NCCCC(=O)O)cc3)[nH]c(=O)c12	0.203	1.9	-5.8	1.9	-0.642	-12.2	·	·	·	·	·	·
CCN(CCCNC(=O)CCCOc1cc(=O)n(C)c2ccccc12)Cc1ccccc1	-0.282	-2.2	7.3	0.6	1.34	-8.3	·	·	·	·	·	·
Cc1ccc(-n2c(C)nc3c(cnn3-c3ccccc3Cl)c2=O)cc1C	-1.05	-1.4	·	1.2	-0.361	-7.6	·	·	·	·	·	·
CCN(CC)S(=O)(=O)c1c(OC)cc(C)c(Cl)c1C	-0.113	6.2	-21.8	1.8	0.185	5.8	·	·	·	·	·	·
Oc1csc(Cc2nc(-c3ccc4ccccc4c3)cs2)n1	·	2.2	·	3.2	0.148	-16.2	0.0157	?	0.0273	0.00734	0.0156	0.01
Cc1sc(NC(=O)c2ccco2)c(CN2CCN(c3ccc(F)cc3)CC2)c1C	-0.827	1.1	·	0.4	-0.49	7.7	·	·	·	·	·	·
O=C(Cc1csc(-c2ccccc2)n1)NCc1cccs1	-4.58*	1.3	-9.0	2.2	-2.18	-4.7	0.00539	0.0054	?	?	0.0128*	0.00901
O=C(C1CCCN1S(=O)(=O)c1cccc2nsnc12)N1CCCCCC1 (stereo unspecified)	-0.0218	0.9	-0.8	·	-0.838	-8.0	·	·	·	·	·	·
CCN(CC)S(=O)(=O)c1cccc(-c2nnc(SCc3nnc(-c4ccccc4)o3)n2C)c1	-0.792	-0.8	·	0.3	·	-8.6	·	·	·	·	·	·
Cc1nc2c(cnn2-c2ccccc2Cl)c(=O)n1-c1ccc(N2CCC(C)CC2)cc1	·	0.2	·	2.7	0.437	1.7	0.00917	0.00694	0.0329	0.00791	0.0204	0.0106
O=C(NC(=S)Nc1cnc2ccccc2c1)c1ccccc1	20.5*	2.1	-28.5	-1.5	0.581	20.6	?	0.0411*	0.0325	0.0123*	0.022*	0.0147*
C=CCN1C(=O)C(CC(=O)Nc2ccccc2)N(Cc2ccccn2)C1=S (stereo unspecified)	0.212	-0.6	-2.8	2.1	0.0444	-2.2	·	·	·	·	·	·
O=C(/C=C/c1ccccc1)N1CCC(Cc2ccccc2)CC1	·	-2.5	·	2.2	·	-3.0	0.00683	0.00605	0.0274	0.00682	0.0138*	0.0103
COC(=O)c1sccc1NC(=O)c1cc(OC)cc(OC)c1	-0.823	-1.5	·	4.3	·	-24.5	·	·	·	·	·	·
C=CCn1c(O)c(N=NC(=S)Nc2ccc(OC)cc2)c2ccccc21	53.1*	-2.0	-2.0	3.7	1.29	2.9	0.00651	0.061*	0.0639*	0.0591*	0.0585*	0.0495*
O=C(Nc1ncc2c(n1)-c1ccccc1OC2)c1ccc(F)cc1	-1.37	0.6	-4.3	0.6	-0.0093	-10.9	·	·	·	·	·	·
CCCC(=O)Nc1nc(-c2ccc3c(c2)CCN3S(C)(=O)=O)cs1	6.22*	-0.6	·	4.5	·	-0.6	0.0108	0.00709	0.0292	?	0.0214	0.01
Cc1nc2ccccc2c2c1C(=O)N(C1CCCCCCC1)C2=O	-4.83*	-0.7	·	3.9	·	-8.1	0.0102	?	0.0331	0.00764	0.0217	0.0102
Cc1onc(-c2c(F)cccc2Cl)c1C(=O)OCC(=O)c1c(N)n(C)c(=O)n(C)c1=O	-1.08	1.4	-0.3	0.6	0.751	-13.8	·	·	·	·	·	·
CCC(c1nnc(SCc2nc3ccccc3s2)n1Cc1ccccc1)N(C)C (stereo unspecified)	·	1.6	8.9	1.5	-1.57	-3.8	0.0149	0.00464	?	0.0066	0.0139	0.00989
Cc1cccc(NC(=O)Nc2ccc(C)c(C)c2)n1	5.69*	3.4	·	3.7	0.263	-12.1	0.00922	0.00541	0.0377	0.00739	0.0206	0.0106
CC1=C(/C=C/C(C)=N\NC(=O)c2ccncc2)C(C)(C)CCC1	14.8*	-1.6	-16.0	0.9	-0.481	-7.1	0.00502	0.0321*	?	0.0235*	0.033*	0.0261*
